# Records with an inconclusive call do not appear. Entries that show only a call come without a potency. The source made the active and inactive calls. Calls come from the whole dose curve; as a rule, active = well fitted cell-killing curve with a large enough effect; inconclusive = small, poorly fitted or top-dose-only effect; inactive = flat fitted curve, though single readings scatter.
# Experiment: qHTS of pediatric cancer cell lines to identify multiple opportunities for drug repurposing: Primary screen for control Hh wild type fibroblast cells (AID 1347106);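 note: a drop in luminescence marks cytotoxicity and a rise apparent proliferation; nearly all actives have a fitted effect of over 55% in size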
# Details: Hh wild-type fibroblast viability, CellTiter-Glo luminescence, 48 h; series mostly up to 46 µM
# Excerpt: Drug repurposing or repositioning has been offered as a strategy for drug development in oncology programs. This approach has special potential for childhood cancers and other rare or orphan diseases, where the expected return on new drug development has been a disincentive to pharmaceuticals.
# In this project we exploit the poly-pharmacology of drugs to discover new indications via phenotypic screening of a panel of 19 well-characterized cell lines derived from solid tumors seen in children and adolescents. The goal is to identify approved drugs with previously unrecognized anticancer properties that has the potential to reveal new mechanisms and biological processes involved in carcinogenesis or drug resistance. We employed a titration-based paradigm (quantitative high-throughput screening or qHTS), where all compounds were tested at multiple concentrations for their effect on cell viability. Concentration-response curves (CRCs) were derived directly from the primary screen, and both potency and efficacy values were used to identify compounds with robust bioactivity profiles. We screened the NIH Chemical Genomics Center (NCGC) Pharmaceutical Collection (NPC) and Mechanism Interrogation Plate (MIPE) small molecule collections of approved and investigational compounds against these cell lines; and measured metabolically active cells after 48 hours of compound treatment as a proxy for cell viability.
# Assay Submitter: Nathalia J. Martinez, National Center for Advancing Translational Sciences, National Institutes of Health, Rockville, MD, USA; email: natalia.martinez@nih.gov
# [1] Shen, M et al. Quantitative high-throughput phenotypic screening of pediatric cancer cell lines identifies multiple opportunities for drug repurposing. Oncotarget 2017 Dec 19;9(4):4758-4772. PMID 29435139.
# The cells were obtained from University of North Carolina (UNC), Pediatric Preclinical Testing Program (PPT), and Coriell Institute (CI).
# qHTS cell viability assay:
# Cells were assayed in growth media at a density of 500-1,000 cells/well. Five microliters of cells were dispensed into 1,536-well, white, solid-bottom, TC-treated plates (Greiner Bio One) using a multidrop dispenser and incubated at 37 degrees C, 5% CO2, under a humidified atmosphere for 5 hours. Twenty-three nanoliters of compounds and controls (neutral control DMSO or positive control bortezomib at final concentration of 2.3 µM) were subsequently transferred by Kalypsys pintool. For primary screens, the MIPE collection was tested at 11-point dilutions (final concentrations range from 0.78 nM to 46 µM) and the NPC collection at 8-point dilutions (final concentrations range from 0.59 nM to 46 µM). Compounds tested in follow-up screens were assayed at 11-point dilutions. Cells were incubated for 48 hours, followed by addition of 3 µL of CellTiter-Glo (Promega). After a 15 min incubation at room temperature, samples were analyzed for luminescence intensity using a ViewLux High-throughput CCD imager equipped with clear filters.
row,Compound,Potency
1,O=C(O)c1cc(O)c2c(c1)C(=O)c1cccc(O)c1C2=O,inactive
2,CN[C@@H](C)C(=O)N[C@H]1CN(C(=O)CC(C)C)CC[C@H]2CC[C@@H](C(=O)NC(c3ccccc3)c3ccccc3)N2C1=O,inactive
3,COc1ccc(-c2cc(=O)c3c(O)cc(O)cc3o2)cc1O,inactive
4,OC[C@@H](O)[C@H](O)[C@H](O)[C@@H](O)CO,inactive
5,COC(=O)[C@@H]1[C@H]2C[C@H]3c4[nH]c5ccccc5c4CCN3C[C@@H]2CC[C@@H]1O,inactive
6,O=C(O)c1ccc(-c2cc3cccnc3c(-c3ccc4nonc4c3)n2)cc1,inactive
7,C[C@H]1[C@H](NC(=O)C(=NOC(C)(C)C(=O)O)c2csc(N)n2)C(=O)N1S(=O)(=O)O,inactive
8,OC[C@H]1O[C@@H](n2cnc3c2NC=NC[C@@H]3O)C[C@H]1O,inactive
9,O=C(O)CCc1nc(-c2ccccc2)c(-c2ccccc2)o1,inactive
10,O=c1c(-c2ccc(O)cc2)coc2cc(O[C@@H]3O[C@H](CO)[C@H](O)[C@H](O)[C@H]3O)ccc12,inactive
11,Cn1c(N2CCCCS2(=O)=O)nc(C(=O)NCc2ccc(F)cc2)c(O)c1=O,inactive
12,COc1cc(Nc2ncc(F)c(Nc3ccc4c(n3)NC(=O)C(C)(C)O4)n2)cc(OC)c1OC,inactive
13,Cc1c(O)cccc1C(=O)N[C@@H](CSc1ccccc1)[C@H](O)CN1C[C@H]2CCCC[C@@H]2C[C@@H]1C(=O)NC(C)(C)C,inactive
14,CCCCCNC(=O)N1CCC(CN(Cc2ccc(Cl)cc2)Cc2ccc([N+](=O)[O-])s2)C1 (stereo not given),inactive
15,CN(C)CCC=C1c2ccccc2COc2ccc(CC(=O)O)cc21,inactive
16,O=c1cc(-c2ccccc2)oc2cc(O)cc(O)c12,inactive
17,CC(C)C(C)C=CC(C)C1CCC2C3=CC=C4CC(O)CCC4(C)C3CCC21C (stereo not given),inactive
18,C[N+](C)(C)CC(=O)O,inactive
19,O=c1cc(-c2ccccc2)oc2cc(O)c(O)c(O)c12,inactive
20,CON=C(C(=O)N[C@@H]1C(=O)N2C(C(=O)OCOC(=O)C(C)(C)C)=C(C=Cc3scnc3C)CS[C@H]12)c1csc(N)n1,inactive

row,Compound,Potency
1,O=C1Nc2ccc(Cl)cc2C(C#CC2CC2)(C(F)(F)F)O1 (stereo not given),inactive
2,CO[C@H]1C[C@@H]2CC[C@@H](C)[C@@](O)(O2)C(=O)C(=O)N2CCCC[C@@H]2C(=O)O[C@H]([C@H](C)C[C@@H]2CC[C@H](OC(=O)C(C)(CO)CO)[C@H](OC)C2)CC(=O)[C@H](C)C=C(C)[C@@H](O)[C@@H](OC)C(=O)[C@H](C)C[C@H](C)C=CC=CC=C1C,inactive
3,COc1ccc(C2CC(c3ccccc3)=NN2c2ccc(S(N)(=O)=O)cc2)cc1 (stereo not given),inactive
4,O=C(CCc1ccc(O)cc1)c1c(O)cc(O)cc1O[C@@H]1O[C@H](CO)[C@H](O)[C@H](O)[C@H]1O,inactive
5,Clc1ccc(Cn2c(CN3CCCC3)nc3ccccc32)cc1,inactive
6,CCCCC1C(=O)N(c2ccccc2)N(c2ccccc2)C1=O,inactive
7,CCCNC(=O)NS(=O)(=O)c1ccc(Cl)cc1,inactive
8,CC1(C)CCC[C@@]2(C)[C@@H]1CC[C@@]1(C)OC(=O)C[C@H]21,inactive
9,CCOc1ccc(Nc2nc(-c3c(C)nc4ccccn34)cs2)cc1,inactive
10,COc1ccc2c3c1OC1C[C@@H](O)C=C[C@@]31CCN(C)C2 (stereo not given in full),inactive
11,CC(C)OC(=O)CCCC=CC[C@@H]1[C@H](C=C[C@@H](O)COc2cccc(C(F)(F)F)c2)[C@H](O)C[C@@H]1O,inactive
12,O=C(NCCN1CCOCC1)c1ccc(Cl)cc1,inactive
13,O=C(O)C(O)Cc1ccc(O)c(O)c1 (stereo not given),inactive
14,NC1=N[C@@]2(c3cc(NC(=O)c4ccc(F)cn4)ccc3F)COC[C@@H]2CS1,inactive
15,CO[C@H]1C[C@@H]2CC[C@@H](C)[C@@](O)(O2)C(=O)C(=O)N2CCCC[C@@H]2C(=O)O[C@H]([C@H](C)C[C@@H]2CC[C@H](OP(C)(C)=O)[C@H](OC)C2)CC(=O)[C@H](C)C=C(C)[C@@H](O)[C@@H](OC)C(=O)[C@H](C)C[C@H](C)C=CC=CC=C1C,inactive
16,CC#CCn1c(N2CCC[C@@H](N)C2)nc2c1c(=O)n(Cc1nc(C)c3ccccc3n1)c(=O)n2C,inactive
17,C[C@H](NC(=O)C(=O)Nc1ccccc1C(C)(C)C)C(=O)N[C@@H](CC(=O)O)C(=O)COc1c(F)c(F)cc(F)c1F,inactive
18,CCOC(=O)C1=C(N)Oc2ccc(Br)cc2C1C(C#N)C(=O)OCC (stereo not given),inactive
19,CC/C(=C(\c1ccccc1)c1ccc(OCCN(C)C)cc1)c1ccccc1,inactive
20,Cc1nnc(C(C)C)n1C1C[C@H]2CC[C@@H](C1)N2CC[C@H](NC(=O)C1CCC(F)(F)CC1)c1ccccc1 (stereo not given in full),inactive

# — PubChem BioAssay (NCATS)
